We go through seven molecules from PubChem BioAssay (EPA / NIEHS).

Molecules are shown by their SMILES. Calls of active or inactive are those of the source. The calls were made as follows: active = hit-call score of the fitted dose curve at least 0.9, where 1 is the maximum; inactive = score below 0.9.

Read-out in assay [1]: Thrombomodulin, THBD (gene 7056)
As to the kind of experiment: BSK_3C_Thrombomodulin: BioMAP Diversity Plus: 3C Assay for Thrombomodulin Biomarker Activity (AID 2283029). As to conditions: primary human endothelial cells (HUVEC); actives raise or lower the signal. Summed up:
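HUVEC, 3C conditions; compound 24 h; thrombomodulin by ELISA; bidirectional curve fit vs DMSO baseline; parallel SRB total-protein staining for cytotoxicity.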

Read-out in assay [2]: Urokinase-type plasminogen activator receptor (uPAR), PLAUR (gene 5329)
Put plainly: BSK_4H_uPAR: BioMAP Diversity Plus: 4H Assay for Urokinase-type plasminogen activator receptor (uPAR) Biomarker Activity (AID 2283030). As to conditions: primary human endothelial cells (HUVEC); actives raise or lower the signal. Summed up:
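HUVEC, 24 h post-dose; uPAR by ELISA; bidirectional fit vs DMSO baseline.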

Read-out in assay [3]: Human Leukocyte Antigen - DR isotype (HLADR), HLA-DRA (gene 3122)
As to the kind of experiment: BSK_BE3C_HLADR: BioMAP Diversity Plus: BE3C Assay for Human Leukocyte Antigen - DR isotype (HLADR) Biomarker Activity (AID 2283032). As to conditions: primary human bronchial epithelial cells; actives raise or lower the signal. Summed up:
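Primary human bronchial epithelial cells (BE3C); 24 h chemical exposure; HLA-DR by ELISA; bidirectional curve fit vs DMSO baseline.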

Read-out in assay [4]: Interferon-gamma inducible Protein 10 (IP10), CXCL10 (gene 3627)
Put plainly: BSK_BE3C_IP10: BioMAP Diversity Plus: BE3C Assay for Interferon-gamma inducible Protein 10 (IP10) Biomarker Activity (AID 2283034). As to conditions: primary human bronchial epithelial cells; actives raise or lower the signal. An outline of the steps:
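ELISA readout of IP-10 in BE3C system: primary human bronchial epithelial cells, 24 h post-dosing; bidirectional curve fit vs DMSO baseline.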

Read-out in assay [5]: Monokine induced gamma interferon (MIG), CXCL9 (gene 4283)
As to the kind of experiment: BSK_BE3C_MIG: BioMAP Diversity Plus: BE3C Assay for Monokine induced gamma interferon (MIG) Biomarker Activity (AID 2283035). Conditions: primary human bronchial epithelial cells; actives raise or lower the signal. Summed up: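 Dose cells (human primary bronchial epithelial), incubate 24 h, quantify MIG by ELISA, then fit concentration–response in both directions relative to DMSO control.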

Read-out in assay [6]: Plasminogen activator inhibitor-1 (PAI1), SERPINE1 (gene 5054)
Put plainly: BSK_BE3C_PAI1: BioMAP Diversity Plus: BE3C Assay for Plasminogen activator inhibitor-1 (PAI1) Biomarker Activity (AID 2283037). As to conditions: primary human bronchial epithelial cells; actives raise or lower the signal. Summed up:
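ELISA read-out of PAI-1 from human bronchial epithelial primary cells, 24 h post-dosing; bidirectional curve fit vs DMSO baseline, gain or loss of signal scored.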

Read-out in assay [7]: urokinase plasminogen activator (uPA), PLAU (gene 5328)
Put plainly: BSK_BE3C_uPA: BioMAP Diversity Plus: BE3C Assay for urokinase plasminogen activator (uPA) Biomarker Activity (AID 2283038).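 Also: uPA protein level quantified by ELISA in cell cultures; uPA read one day after compound addition.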 As to conditions: primary human bronchial epithelial cells; actives raise or lower the signal. An outline of the steps: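 ELISA read-out of uPA in human lung primary bronchial epithelial cultures, 24 h post-dosing. Gain or loss of signal fitted bidirectionally relative to DMSO baseline; cytotoxicity checked in parallel cultures via SRB total protein stain.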

Read-out in assay [8]: Interleukin-6 (IL6), IL6 (gene 3569)
As to the kind of experiment: BSK_CASM3C_IL6: BioMAP Diversity Plus: CASM3C Assay for Interleukin-6 (IL6) Biomarker Activity for (AID 2283040). As to conditions: primary human coronary artery smooth muscle cells; actives raise or lower the signal.

Read-out in assay [9]: Tissue plasminogen activator (tPA), PLAT (gene 5327)
Put plainly: BSK_BE3C_tPA: BioMAP Diversity Plus: BE3C Assay for Tissue plasminogen activator (tPA) Biomarker Activity (AID 2283041).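 As to outcome: tPA level quantified by ELISA one day after compound addition.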 As to conditions: primary human bronchial epithelial cells; actives raise or lower the signal. Summed up: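 ELISA read-out of tPA on human primary bronchial epithelial cells, 24 h post-dosing; bidirectional fit vs DMSO negative control/baseline.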

Read-out in assay [10]: Interleukin-8 (IL8), CXCL8 (gene 3576)
As to the kind of experiment: BSK_CASM3C_IL8: BioMAP Diversity Plus: CASM3C Assay for Interleukin-8 (IL8) Biomarker Activity (AID 2283042).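 Also: IL-8 protein level quantified by ELISA.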 As to conditions: primary human coronary artery smooth muscle cells; actives raise or lower the signal.

Read-out in assay [11]: Human Leukocyte Antigen - DR isotype (HLADR), HLA-DRA (gene 3122)
As to the kind of experiment: BSK_CASM3C_HLADR: BioMAP Diversity Plus: CASM3C Assay for Human Leukocyte Antigen - DR isotype (HLADR) Biomarker Activity (AID 2283043).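 Also: cell-surface HLA-DR protein level quantified by ELISA.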 As to conditions: primary human coronary artery smooth muscle cells; actives raise or lower the signal.

Read-out in assay [12]: Macrophage colony-stimulating factor (MCSF), CSF1 (gene 1435)
Put plainly: BSK_CASM3C_MCSF: BioMAP Diversity Plus: CASM3C Assay for Macrophage colony-stimulating factor (MCSF) Biomarker Activity (AID 2283044).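 Also: M-CSF protein amount quantified by ELISA after 24 h exposure.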 As to conditions: primary human coronary artery smooth muscle cells; actives raise or lower the signal.

Read-out in assay [13]: Low-density lipoprotein receptor (LDLR), LDLR (gene 3949)
Put plainly: BSK_CASM3C_LDLR: BioMAP Diversity Plus: CASM3C Assay for Low-density lipoprotein receptor (LDLR) Biomarker Activity (AID 2283045).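 Also: LDLR protein level on the cell surface quantified by ELISA.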 As to conditions: primary human coronary artery smooth muscle cells; actives raise or lower the signal.

Read-out in assay [14]: Monocyte Chemoattractant Protein-1 (MCP1), CCL2 (gene 6347)
Put plainly: BSK_CASM3C_MCP1: BioMAP Diversity Plus: CASM3C Assay for Monocyte Chemoattractant Protein-1 (MCP1) Biomarker Activity (AID 2283046).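 Also: MCP-1 level quantified by ELISA 24 h after dosing.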 As to conditions: primary human coronary artery smooth muscle cells; actives raise or lower the signal.

A short description of assay [15]: BSK_CASM3C_Proliferation: Cell Proliferation Assessment in the BioMAP Diversity Plus: CASM3C Assay (AID 2283047).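 Also: sulforhodamine B total protein stain as relative cell number at 560 nm; sub-confluent cells exposed 48 h before staining; fitted both ways against DMSO so gain or loss of cell number.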 Conditions: primary human coronary artery smooth muscle cells.
Read-out in assay [16]: Monokine induced gamma interferon (MIG), CXCL9 (gene 4283)
Put plainly: BSK_CASM3C_MIG: BioMAP Diversity Plus: CASM3C Assay for Monokine induced gamma interferon (MIG) Biomarker Activity (AID 2283048).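 Also: MIG protein level measured by ELISA.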 Conditions: primary human coronary artery smooth muscle cells; actives raise or lower the signal.

Read-out in assay [17]: Thrombomodulin, THBD (gene 7056)
As to the kind of experiment: BSK_CASM3C_Thrombomodulin: BioMAP Diversity Plus: CASM3C Assay for Thrombomodulin Biomarker Activity (AID 2283051).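 Also: thrombomodulin protein level measured by ELISA 24 h after dosing.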 Conditions: primary human coronary artery smooth muscle cells; actives raise or lower the signal.

Read-out in assay [18]: Tissue Factor, F3 (gene 2152)
Put plainly: BSK_CASM3C_TissueFactor: BioMAP Diversity Plus: CASM3C Assay for Tissue Factor Biomarker Activity (AID 2283052).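 Also: cell surface tissue factor protein level read by ELISA.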 Conditions: primary human coronary artery smooth muscle cells; actives raise or lower the signal.

Read-out in assay [19]: Urokinase-type plasminogen activator receptor (uPAR), PLAUR (gene 5329)
As to the kind of experiment: BSK_CASM3C_uPAR: BioMAP Diversity Plus: CASM3C Assay for Urokinase-type plasminogen activator receptor (uPAR) Biomarker Activity (AID 2283054).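 Also: cell-surface uPAR protein level quantified by ELISA.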 As to conditions: primary human coronary artery smooth muscle cells; actives raise or lower the signal.

Read-out in assay [20]: Collagen III, COL3A1 (gene 1281)
Put plainly: BSK_hDFCGF_CollagenIII: BioMAP Diversity Plus: hDFCGF Assay for Collagen III Biomarker Activity (AID 2283056). Conditions: primary human foreskin fibroblasts; actives raise or lower the signal. An outline of the steps: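 hDFCGF primary human dermal fibroblasts; 24 h chemical exposure; collagen III by ELISA; bidirectional curve fit vs DMSO baseline (gain or loss of signal).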

`CC(C)CC(=O)CC(C)CC(C)C` (stereo not given): the AC50 is 20 µM (active) in [1]; 30.9 µM (active) in [2]; 36 µM (active) in [3]; 36.9 µM (active) in [4]; 34.6 µM (active) in assay [5]; 37.4 µM (active) in assay [6]. Besides, the AC50 is 20 µM (active) in assay [8]; 29.4 µM (active) in [9]; 27.3 µM (active) in [11]; 34.6 µM (active) in assay [12]; 34 µM (active) in assay [14]; 32 µM (active) in [15]. For the same molecule, the AC50 in assay [16] is 32.1 µM (active); in [18], 31.7 µM (active); in assay [19], 30.4 µM (active). Also, the outcome in assay [7], in assay [10], in assay [13], in assay [17] and in assay [20] was inactive.
In the case of `Sc1nc2ccccc2s1`, the outcome in [1], in assay [2], in [3], in assay [4], in assay [5] and in [6] was inactive. The result in assay [7], in assay [8], in [9], in [10], in assay [11] and in [12] was inactive. For the same molecule, the outcome in assay [13], in assay [14], in [15], in assay [16], in assay [17] and in assay [19] was inactive. In [20], the result was inactive. In assay [18], the AC50 is 0.016 µM (active).
On to `CCC(C)=NO`, for which the result in [1], in assay [2], in assay [3], in assay [4], in [5] and in assay [6] was inactive. The outcome in assay [7], in assay [8], in assay [9], in assay [10], in assay [11] and in [12] was inactive. The result in assay [13], in assay [14], in assay [15], in assay [16], in assay [17] and in [18] was inactive. For the same molecule, the outcome in assay [19] and in assay [20] was inactive.
With `CCCCCCC(O)CCCCCCCCCCC(=O)OC` (stereo not given), the outcome in assay [1], in assay [2], in [3], in [5], in assay [6] and in assay [7] was inactive. The result in [8], in [9], in [10], in assay [11], in assay [12] and in assay [13] was inactive. The result in assay [14], in assay [15], in [16], in [17], in assay [18] and in assay [19] was inactive. In addition, the outcome in assay [20] was inactive. Moreover, the concentration at half-maximal activity (AC50) in assay [4] was 9.22 µM (active).
Turning to `COC(=O)/C=C\C(=O)OC`, the result in assay [1], in assay [2], in [5], in [6], in [7] and in assay [8] was inactive. The outcome in [9], in assay [10], in [12], in [13], in assay [14] and in [15] was inactive. Moreover, the outcome in assay [16], in assay [17], in assay [18], in [19] and in assay [20] was inactive. The AC50 in assay [3] was 10.7 µM (active); in assay [4], 20 µM (active); in assay [11], 5.11 µM (active).
In the case of `O=C(C(=O)c1ccccc1)c1ccccc1`, the result in [1], in assay [2], in [3], in [4], in assay [5] and in assay [6] was inactive. The outcome in assay [7], in assay [8], in assay [9], in assay [10], in assay [11] and in [12] was inactive. Moreover, the result in assay [13], in [14], in [15], in assay [16], in [17] and in [18] was inactive. For the same molecule, the result in assay [19] and in assay [20] was inactive.
With `CCCCCCCCCC/C=C/C1CC(=O)OC1=O` (stereo not given), the result in assay [1], in assay [2], in assay [5], in assay [7], in assay [8] and in [10] was inactive. The result in assay [11], in [12], in assay [13], in assay [14], in [15] and in [16] was inactive. Also, the outcome in assay [17], in assay [18], in assay [19] and in assay [20] was inactive. Also, the AC50 in assay [3] was 20 µM (active); in [4], 18.4 µM (active); in assay [6], 20 µM (active); in assay [9] it was 14.5 µM (active).

A word on the AC50: it is the concentration at which the activity in the assay is half-maximal.
